Data on 40 sequences can be found in the supplement of paper PMC6555819.

This experiment deals with VDR:RXRa (NR concentration 270 nM, RXRa partner concentration 90 nM). Nature of the experiment: PBM binding z-score (relative to random genomic background probes); higher = stronger binding; sequences stand for … in GC…GCGATTGACAGCGTAGAATGAAGG
How it is done:
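Protein-binding microarray (Agilent 4x180K custom design, double-stranded 60-nt probes: 5' GC cap, 34-nt variable region, 24-nt constant primer region; full probe sequence given). Purified or IVT nuclear receptor:RXRα heterodimers (3:1 NR:RXRα, mostly 270:90 nM) or homodimers were incubated for 1 h in PBS with 2% milk and no ligand, then detected with Alexa488 antibodies. Fluorescence from o1-orientation probes (~5 replicates averaged) was converted to z-scores against 500 random hg19 background probes. Variable regions are seed direct-repeat (DR0–DR5) sites, all their single-nucleotide variants and half-site ablations.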
Regarding ATCTCTAGGTGAAGATAGTTCAGTGAATGCAAAT, the PBM binding z-score came out at 0.849.
AGCATGAGGTTATACGTAGATCAGGGAAGAAAGT: the PBM binding z-score was 1.44.
For CCTGCTAGGTCATGGTCAGATAATCTACAGTATG, the PBM binding z-score stood at 1.62.
Sequence CCTCGAAGGACAACAGGAGGTCAGAGCTGCCAGA came in with a PBM binding z-score of 1.73.
Turning to ATCTCTAGGTAACAAGTTCAGTGAGAGAGAGGAC, the PBM binding z-score came out at 2.22.
The value for ACTCGGAGGACAAAGGTCAAAGCTACGCCAGTGA was 4.8; that for CCGAGTGGGGCAGAAAGGTTACCATACCATCCGG was 0.759; that for TCTTGTAGATGAAAGGTTAAGAAAGCCGAAGCCT was 1.06.
The value for ACTAGCAGGCCAAGGGTTACTCAAGATTAGTCCG was 0.0944; that for GCTTACGGGTCAGAGGTTATAGCATGAATAGAAT was 3.48; that for TCTAGCAGGCCACAGGGTCACTCAAGAGGTACGG was 2.93.
The result for TTTCCAAGGTGAGCTGAGGTCGTTGATCCAACTC reads 4.12.
GGATCGAGGGCAAGTTGATAGCAGAGTTTGATGG: the PBM binding z-score came to 0.959.
The value for TCTTGTAGATCAACAGGAGGTAAAGAAAGATCGA was 0.194; that for CGTCCAGGGTCAGAGAGGTCAGTGAATGCCGAGT was 7.46; that for CTAGAAAGGTCGTGCTCAGGTGAGTATACCAAAC was 3.1.
The value for TCTATTAGTTGATTAGGGCAACTGAAACAGCGGA was 0.717; that for CCGACTGGGGCAAGGTTACCCTAACGCACAGCCA was 0.016.
Take GCTGCTAGGTCTGGTTGGTCAGCTAACGGGTACG: the PBM binding z-score is -0.816.
The result for GGAACGAGGGCAAAATTGATAGCATCTGTCGACG reads 0.352.
The value for CGTCCAAGGTCCGCAGGTCAGTGAAAGCGACGTG was -0.111; that for CCTGCTAGGTCATGGTCAGCTCATCTACAGTATG was 1.8; that for CTCGAAAGGTCGGTTGATGTGAGTATACGGATAA was 1.17.
Take CCGGGTAGGTTATGGGGCATTCAGGCAACGGTGA: the PBM binding z-score is 0.056.
The result for AGAACGAGGGCAAGCTGAGTTGATAGCAGAGTAG reads 1.37; that for CCTCGGAGGACAGTAGGTCAGAGCTGTCCGCTTT, -0.11; that for CCTACTGGGCCTCGAAAGGTCATTGATTCAGTGA, 3.34.
The value for TTACCAAGGTGAGCTGAGATCGTTGATCCAACTC was -0.473.
For GCGACTGGGGCATCAGCAGGTTAGCATAACTTAA, the PBM binding z-score was -0.526.
The value for GCTTGTCGATCAAGGTTAAGAAAGACTAAGCTAA was -0.0633; that for AATACAGGGTCACTACGCCAGAGTAGGTACGAAT was 4.39; that for TATAGTTGGTCAAAGGTCACACACTCGAAATGCG was 5.53.
The result for CTCGAAAGGTCGGTTGAAGTGAGTATACGGATAA reads 1.23; that for ACTAGGAGGCCAAGGGTCACTCAAGATTAGTCCG, 2.98; that for ACTAGCAGACCAAGGGTCACTCAAGATTAGTCCG, 2.58.
With CCTTACGGGTCAAGGTTTTAGCACGGGTGGTACG, the PBM binding z-score was determined as 2.82.
The value for TTACCCAGGTGAGCTGAGGTCGTTGATCCAACTC was 2.93.
The result for CCAGACAGGTAAAAGGTAACTCAGTCTGGTACGC reads 0.318; that for TTACCAAGGTGAAGGTCGTAGATCCCTCTGTAGA, 0.681.
For ACTAGCAGGCCAAGGCTCACTCAAGATTAGTCCG, the PBM binding z-score was -0.781.
